Screening results deposited in PubChem by several laboratories.
697 NFkB inh: lowers PMA/ionomycin-induced NF-kB signal in 697 B cells | 697 B-cell NF-kB luciferase reporter, 16 h | 330,000 compounds, 0.33% hits | AID 435022 | inhibition, % at 4 µM; in the data active = inhibition above about 35%
LMP1 NFkB inh: inhibitors of Epstein-Barr LMP1-induced NF-kappaB reporter | AID 504558 | 350,000 compounds, 0.69% hits | inhibition, % at 12.5 µM | LMP1-induced NF-kappaB luciferase reporter cells, luminescence; in the data active = inhibition above about 41%;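 note: 0% = neutral control wells and 100% = reference inhibitor control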
TRPM1 prom inh: inhibitors of MITF-driven TRPM1 promoter in melanoma cells; SK-MEL-5 TRPM1 promoter luciferase, 24 h; inhibition, % at 12.5 µM; 330,000 compounds, 0.83% hits;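 active = mean inhibition across replicates of 60% or more, whatever share of single replicates reaches that level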
Gli-Sufu antag: blocks Gli-Sufu signaling in a luciferase reporter. Sufu-KO-LIGHT fibroblasts, Gli luciferase reporter luminescence. inhibition, % at 5 µM. 340,000 compounds, 0.74% hits;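 active = inhibition above about 55%, limit read from the data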;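 note: 0% = DMSO-treated cells and 100% = wells with medium but no cells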
Jurkat NFkB inh: lowers PMA/ionomycin-induced NF-kB signal in Jurkat cells; 330,000 compounds, 0.53% hits; PMA/ionomycin-induced NF-kB luciferase reporter, luminescence; inhibition, % at 4 µM; in the data active = inhibition above about 50%
Shn3 3UTR inh: inhibitors of Schnurri-3 3'UTR reporter in osteoblasts; Clone20 osteoblast Shn3 3'UTR firefly luciferase, 24 h; inhibition, % at 12.5 µM; 360,000 compounds, 0.52% hits; AID 588674;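 active = mean inhibition of at least 75% with every replicate also reaching 75%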;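 note: 0% = median of neutral control wells and 100% = pilot-screen positive control compound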
Jurkat NFkB conf: inhibitors of the PMA/ionomycin-induced NF-kB reporter in Jurkat cells, retest; shares compounds with Jurkat NFkB inh; Jurkat NF-kB luciferase, 16 h; inhibition, % at 4 µM; 2,700 compounds, 27% hits;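 active = inhibition reaching about 45% at 4 µM in either replicate, limit read from the data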;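 note: plate controls were PMA/ionomycin stimulated DMSO wells for no effect and unstimulated DMSO wells for full effect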
Numbers without * were called inactive. Compounds with a hit are over-represented: about 2.3% of the library has one in this group of screens.

CCn1c(CNc2ccc(OC)cc2)nnc1SCC(=O)Nc1ccc(F)cc1 was read as 697 NFkB inh -13, LMP1 NFkB inh -8, TRPM1 prom inh 9, Gli-Sufu antag -5, Jurkat NFkB inh -5 and Shn3 3UTR inh -3.
For Cc1ccnc(NC(=O)CNC(=O)c2sc3ccccc3c2Cl)c1 the results were 697 NFkB inh -71, LMP1 NFkB inh -24, TRPM1 prom inh -89, Gli-Sufu antag -24, Jurkat NFkB inh -114 and Shn3 3UTR inh -108.
Cc1cc(N2CCN(Cc3cn(C)nc3-c3ccccc3F)CC2)cc(C)n1 was read as 697 NFkB inh -24, LMP1 NFkB inh 2, TRPM1 prom inh 27, Gli-Sufu antag -12, Jurkat NFkB inh 69*, Shn3 3UTR inh -2 and Jurkat NFkB conf -8.
`Fc1ccccc1-c1nc(-c2ccc(Cl)cc2)no1` gave 697 NFkB inh -247, LMP1 NFkB inh -75, TRPM1 prom inh -48, Gli-Sufu antag -125, Jurkat NFkB inh -176, Shn3 3UTR inh -64 and Jurkat NFkB conf -76.
Screening O=C(CCNS(=O)(=O)c1ccc(OC(F)(F)F)cc1)NC1CC1 returned 697 NFkB inh -3, LMP1 NFkB inh 11, TRPM1 prom inh 13, Gli-Sufu antag 0, Jurkat NFkB inh -10 and Shn3 3UTR inh 6.
CN(Cc1ccccc1)C(=O)COC(=O)c1cc(=O)c2ccccc2o1 was read as 697 NFkB inh 6, LMP1 NFkB inh -6, TRPM1 prom inh 5, Gli-Sufu antag 5, Jurkat NFkB inh 4 and Shn3 3UTR inh 7.
`COc1ccccc1/C=C/C=C1\Oc2c(ccc(O)c2CN(C)C)C1=O` gave 697 NFkB inh 10, LMP1 NFkB inh -14, TRPM1 prom inh 13, Gli-Sufu antag -5, Jurkat NFkB inh 2 and Shn3 3UTR inh -2.
Screening OC(CNCCc1ccc(C(F)(F)F)cc1)COc1cccc2ccccc12 (configuration not stated) returned 697 NFkB inh 19, LMP1 NFkB inh 0, TRPM1 prom inh 10, Gli-Sufu antag 17, Jurkat NFkB inh -2 and Shn3 3UTR inh 17.
For CN1CCC(NCCC(c2ccc(F)cc2)c2ccc(Cl)cc2)CC1 (configuration not stated) the results were 697 NFkB inh 19, LMP1 NFkB inh -63, TRPM1 prom inh 80*, Gli-Sufu antag 25, Jurkat NFkB inh 72*, Shn3 3UTR inh -15 and Jurkat NFkB conf 29.
Screening CCn1c(/C=C/c2c[nH]c3ccccc23)nc2ccccc2c1=O returned 697 NFkB inh -232, LMP1 NFkB inh -76, TRPM1 prom inh -113, Gli-Sufu antag -40, Jurkat NFkB inh -266, Shn3 3UTR inh -10 and Jurkat NFkB conf -37.
`CCn1c(C)cc(C(=O)CN2C(=O)c3ccccc3S2(=O)=O)c1C` gave 697 NFkB inh 20, LMP1 NFkB inh 73*, TRPM1 prom inh 68*, Gli-Sufu antag 64*, Jurkat NFkB inh 69*, Shn3 3UTR inh 67 and Jurkat NFkB conf 39.
O=C(C[C@@H]1C/C=C\C[C@H](NC(=O)OCC2c3ccccc3-c3ccccc32)C(=O)OC[C@@H]2CCCN2C1=O)N[C@@H](CO)Cc1ccccc1 was read as 697 NFkB inh 6, LMP1 NFkB inh -5, TRPM1 prom inh -1, Gli-Sufu antag 33, Jurkat NFkB inh -2 and Shn3 3UTR inh 11.
`Cc1ccc(OCc2ccc(Br)cc2)c([N+](=O)[O-])n1` gave 697 NFkB inh -158, Jurkat NFkB inh -164 and Jurkat NFkB conf -106.
`CCc1ccc2oc(-c3ccc(OC)cc3)cc(=Nc3c(C)n(C)n(-c4ccccc4)c3=O)c2c1` gave 697 NFkB inh -236, LMP1 NFkB inh -48, TRPM1 prom inh -70, Gli-Sufu antag 4, Jurkat NFkB inh -232, Shn3 3UTR inh -2 and Jurkat NFkB conf -115.
Screening CC(C)(C)c1ccc(C(=O)O/N=C(\N)c2ccccc2)cc1 returned 697 NFkB inh 0, LMP1 NFkB inh 57*, TRPM1 prom inh 69*, Gli-Sufu antag 89*, Jurkat NFkB inh 71*, Shn3 3UTR inh 70 and Jurkat NFkB conf 85*.
`CN(C)S(=O)(=O)c1cccc(C(=O)Nc2ccc3c(c2)CCC3)c1` gave 697 NFkB inh -216, LMP1 NFkB inh -30, TRPM1 prom inh -45, Gli-Sufu antag -76, Jurkat NFkB inh -162, Shn3 3UTR inh -33 and Jurkat NFkB conf -143.
`CCN1/C(=C/c2ccc3cc(C)ccc3[n+]2CC)Sc2ccc3sccc3c21` gave 697 NFkB inh -13, LMP1 NFkB inh 21, TRPM1 prom inh 100*, Gli-Sufu antag 87*, Jurkat NFkB inh 92*, Shn3 3UTR inh 93* and Jurkat NFkB conf 64*.
